In PubChem BioAssay (NCI):
This is part of a sample that, as a whole, favours compounds with a hit. Of some 83,000 tested, about 20% had one in any assay.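 How to read the values: 0–100, growth inhibition (40 = 60% inhibited); 0, no net growth; -100 to 0, cell death (-40 = 40% of starting cells died; -100 = all dead).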 Activity calls are given as the source filed them. Rule for the calls: active = growth percent below 10; inactive = the rest.

Key:
Experiment in all cases: NCI-60 one-dose screen, 48 h (100 = growth as untreated, 0 = no growth, -100 = all killed)
Details in all cases: 10 µM unless noted
HCT-15 colon = tested on: HCT-15 colon
HT29 colon = tested on: HT29 colon
SNB-75 CNS = tested on: SNB-75 CNS
SNB-19 CNS = tested on: SNB-19 CNS
U251 CNS = tested on: U251 CNS
SK-MEL-5 melanoma = tested on: SK-MEL-5 melanoma
UACC-62 melanoma = tested on: UACC-62 melanoma
LOX IMVI melanoma = tested on: LOX IMVI melanoma
SK-MEL-28 melanoma = tested on: SK-MEL-28 melanoma
SK-MEL-2 melanoma = tested on: SK-MEL-2 melanoma
EKVX NSCLC = tested on: EKVX NSCLC
SN12C renal = tested on: SN12C renal
UO-31 renal = tested on: UO-31 renal
TK-10 renal = tested on: TK-10 renal
ACHN renal = tested on: ACHN renal
CAKI-1 renal = tested on: CAKI-1 renal
A498 renal = tested on: A498 renal
CCRF-CEM leukemia = tested on: CCRF-CEM leukemia
MOLT-4 leukemia = tested on: MOLT-4 leukemia

Measured: growth

O=C(/C=C/c1ccccc1Cl)c1cccc(OCCCCOc2cccc(C(=O)/C=C/c3ccccc3Cl)c2)c1
inactive: HCT-15 colon 103% | HT29 colon 96.9% | SNB-75 CNS 86% | SNB-19 CNS 100% | U251 CNS 90.3% | SK-MEL-5 melanoma 99.5% | UACC-62 melanoma 85.5% | LOX IMVI melanoma 102% | SK-MEL-28 melanoma 99.7% | SK-MEL-2 melanoma 110% | EKVX NSCLC 107% | SN12C renal 95.8% | UO-31 renal 83.9% | TK-10 renal 118% | ACHN renal 98.4% | CAKI-1 renal 93.4% | A498 renal 109% | CCRF-CEM leukemia 91.8% | MOLT-4 leukemia 93.9%

Oc1nc(NCc2ccccc2)sc1/C=C1\C=Nc2ncccc21
inactive: HCT-15 colon 67.4% | HT29 colon 57.9% | SNB-75 CNS 37.3% | SNB-19 CNS 63.3% | U251 CNS 51.1% | SK-MEL-5 melanoma 70% | UACC-62 melanoma 69.7% | LOX IMVI melanoma 52.1% | SK-MEL-28 melanoma 69.2% | SK-MEL-2 melanoma 72.9% | EKVX NSCLC 73.7% | SN12C renal 72.8% | UO-31 renal 84.8% | ACHN renal 29.2% | CAKI-1 renal 74.6% | A498 renal 63.4% | CCRF-CEM leukemia 49.6% | MOLT-4 leukemia 52.4%

Nc1nc2ccccc2c2c(=O)c3cc(Cl)ccc3sc12
inactive: HCT-15 colon 96.8% | HT29 colon 102% | SNB-75 CNS 91.2% | SNB-19 CNS 96.1% | U251 CNS 98.5% | SK-MEL-5 melanoma 96.5% | UACC-62 melanoma 93.4% | LOX IMVI melanoma 103% | SK-MEL-28 melanoma 109% | SK-MEL-2 melanoma 106% | EKVX NSCLC 91.4% | SN12C renal 94.9% | UO-31 renal 86.6% | TK-10 renal 109% | ACHN renal 99.8% | CAKI-1 renal 87.8% | A498 renal 107% | CCRF-CEM leukemia 101% | MOLT-4 leukemia 105%

CN1CCN(c2ccc(NC3=CC(=O)c4ncncc4C3=O)cc2)CC1
active: HCT-15 colon -71.7% | HT29 colon -29% | SNB-75 CNS -94.7% | SNB-19 CNS -91.9% | U251 CNS -82.3% | SK-MEL-5 melanoma -94% | UACC-62 melanoma -89.8% | LOX IMVI melanoma -63.8% | SK-MEL-28 melanoma -75.3% | SK-MEL-2 melanoma -54% | EKVX NSCLC -87.1% | UO-31 renal -98.3% | TK-10 renal -82.3% | ACHN renal -96.2% | CAKI-1 renal -96% | A498 renal -36.7% | CCRF-CEM leukemia 3.21% | MOLT-4 leukemia -28.4%

CN(C)Cc1cc(C(C)(C)C)cc(Br)c1O
inactive: HCT-15 colon 95.6% | HT29 colon 81.8% | SNB-75 CNS 91.5% | SNB-19 CNS 113% | U251 CNS 107% | SK-MEL-5 melanoma 96.1% | UACC-62 melanoma 101% | LOX IMVI melanoma 103% | SK-MEL-28 melanoma 112% | SK-MEL-2 melanoma 113% | EKVX NSCLC 96.8% | SN12C renal 105% | UO-31 renal 98% | TK-10 renal 100% | ACHN renal 108% | CAKI-1 renal 91.6% | A498 renal 90.6% | CCRF-CEM leukemia 116% | MOLT-4 leukemia 110%

CC(=O)c1ccc(-n2cc(CN3CCN(c4cc5c(cc4F)c(=O)c(C(=O)O)cn5C4CC4)CC3)nn2)cc1
inactive: HCT-15 colon 93.8% | HT29 colon 90.8% | SNB-75 CNS 92.7% | SNB-19 CNS 98.2% | U251 CNS 98.4% | SK-MEL-5 melanoma 84.3% | UACC-62 melanoma 90.5% | LOX IMVI melanoma 55.4% | SK-MEL-28 melanoma 99.3% | SK-MEL-2 melanoma 96.4% | EKVX NSCLC 88.5% | SN12C renal 103% | UO-31 renal 63.1% | TK-10 renal 103% | ACHN renal 96.7% | CAKI-1 renal 87.8% | A498 renal 76.7% | CCRF-CEM leukemia 111% | MOLT-4 leukemia 102%

Clc1ccc(Nc2ncc(Cc3cccc(Cl)c3Cl)s2)cc1
inactive: HCT-15 colon 92.3% | HT29 colon 95.7% | SNB-75 CNS 116% | SNB-19 CNS 98% | U251 CNS 85.7% | SK-MEL-5 melanoma 97.1% | UACC-62 melanoma 81.6% | LOX IMVI melanoma 97.7% | SK-MEL-28 melanoma 95.6% | SK-MEL-2 melanoma 101% | EKVX NSCLC 97.9% | SN12C renal 90.8% | UO-31 renal 72.5% | TK-10 renal 98.3% | ACHN renal 97.5% | CAKI-1 renal 87.7% | A498 renal 93.7% | CCRF-CEM leukemia 94% | MOLT-4 leukemia 86.7%

CCn1cc(C(=O)O)c(=O)c2cc(F)c(N3CCN(CC(=O)Nc4ccccc4)C(C)C3)c(F)c21 (centres undefined)
inactive: HCT-15 colon 101% | HT29 colon 108% | SNB-75 CNS 86.1% | SNB-19 CNS 99.1% | U251 CNS 102% | SK-MEL-5 melanoma 99.2% | LOX IMVI melanoma 88.5% | SK-MEL-28 melanoma 97% | SK-MEL-2 melanoma 122% | EKVX NSCLC 104% | SN12C renal 103% | UO-31 renal 76.5% | TK-10 renal 108% | ACHN renal 97.8% | CAKI-1 renal 87% | A498 renal 73.4% | CCRF-CEM leukemia 96.7% | MOLT-4 leukemia 107%
